# Laboratory results from PubChem BioAssay AID1159580 (chemical genetic matrix, 2015).
# Several values for one entry are separate records, joined by “and”; a condition that tells them apart may be missing. Equal entries are not always repeated. In all, about 5,500 compounds went through this assay and about 2,000 (36%) were called active. Another 18% or so got no clear call; they are omitted. Rule as the data show it: active = normalized growth mostly below about 0.91 (no sharp cut-off); inconclusive = no clear call, values can overlap the other calls; inactive = mostly above about 0.92. Some of the results follow.
# Experiment: chemical genetic growth profiling, strain panel (AID 1159580);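 also: tested at 20 µM; growth read once vehicle control cultures reached saturation at 30 °C; 1 = growth at the plate median or of vehicle wells; lower values mean less growth of the strain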
# Settings: S. cerevisiae deletion strains, growth OD
smiles,measurement,setting,value
O=C(O[C@@H]1Cc2c(O)cc(O)cc2O[C@@H]1c1cc(O)c(=O)c2c(O)c(O)cc([C@H]3Oc4cc(O)cc(O)c4C[C@H]3OC(=O)c3cc(O)c(O)c(O)c3)c2c1)c1cc(O)c(O)c(O)c1,normalized growth,"locus YAL013W, strain DEP1, stronger effect = lower value",0.633 (active)
same,normalized growth,"locus YAL021C, strain ccr4, stronger effect = lower value",0.0843 (active)
same,normalized growth,"locus YAL026C, strain drs2, stronger effect = lower value",0.432 (active)
same,normalized growth,"locus YAL030W, strain snc1, stronger effect = lower value",0.604 (active)
same,normalized growth,"locus YBL061C, strain skt5, stronger effect = lower value",0.513 (active)
same,normalized growth,"locus YBR009C, strain hhf1, stronger effect = lower value",0.434 (active)
same,normalized growth,"locus YBR021W, strain FUR4, stronger effect = lower value",0.986 (inactive)
same,normalized growth,"locus YBR023C, strain chs3, stronger effect = lower value",0.43 (active)
same,normalized growth,"locus YBR171W, strain sec66, stronger effect = lower value",0.918 (inactive)
same,normalized growth,"locus YBR229C, strain ROT2, stronger effect = lower value",0.981 (inactive)
same,normalized growth,"locus YBR231C, strain swc5, stronger effect = lower value",0.418 (active)
same,normalized growth,"locus YBR279W, strain paf1, stronger effect = lower value",0.554 (active)
same,normalized growth,"locus YCL011C, strain gbp2, stronger effect = lower value",0.509 (active)
same,normalized growth,"locus YCL016C, strain dcc1, stronger effect = lower value",0.754 (active)
same,normalized growth,"locus YCL029C, strain bik1, stronger effect = lower value",0.966 (inactive)
same,normalized growth,"locus YCL061C, strain MRC1, stronger effect = lower value",0.724 (active)
same,normalized growth,"locus YCL069W, strain vba3, stronger effect = lower value",0.776 (active)
same,normalized growth,"locus YCR088W, strain abp1, stronger effect = lower value",0.892 (active)
same,normalized growth,"locus YDL005C, strain med2, stronger effect = lower value",0.821 (active)
same,normalized growth,"locus YDL035C, strain GPR1, stronger effect = lower value",0.658 (active)
same,normalized growth,"locus YDL040C, strain nat1, stronger effect = lower value",0.868 (active)
same,normalized growth,"locus YDL074C, strain BRE1, stronger effect = lower value",0.58 (active)
same,normalized growth,"locus YDL101C, strain DUN1, stronger effect = lower value",0.706 (active)
same,normalized growth,"locus YDL134C, strain PPH21, stronger effect = lower value",0.741 (active)
same,normalized growth,"locus YDL185W, strain tfp1, stronger effect = lower value",0.995 (inactive)
same,normalized growth,"locus YDL192W, strain arf1, stronger effect = lower value",0.955 (inactive)
same,normalized growth,"locus YDR001C, strain nth1, stronger effect = lower value",0.962 (inactive)
same,normalized growth,"locus YDR069C, strain doa4, stronger effect = lower value",0.105 (active)
same,normalized growth,"locus YDR101C, strain arx1, stronger effect = lower value",1 (inactive)
same,normalized growth,"locus YDR137W, strain rgp1, stronger effect = lower value",0.485 (active)
same,normalized growth,"locus YDR150W, strain NUM1, stronger effect = lower value",0.851 (active)
same,normalized growth,"locus YDR159W, strain sac3, stronger effect = lower value",0.735 (active)
same,normalized growth,"locus YDR162C, strain NBP2, stronger effect = lower value",0.344 (active)
same,normalized growth,"locus YDR195W, strain ref2",0.76 (active)
same,normalized growth,"locus YDR297W, strain sur2, stronger effect = lower value",0.45 (active)
same,normalized growth,"locus YDR318W, strain mcm21, stronger effect = lower value",0.981 (inactive)
same,normalized growth,"locus YDR334W, strain swr1, stronger effect = lower value",0.468 (active)
same,normalized growth,"locus YDR335W, strain msn5, stronger effect = lower value",0.604 (active)
same,normalized growth,"locus YDR388W, stronger effect = lower value",1.01 (inactive)
same,normalized growth,"locus YDR392W, strain spt3, stronger effect = lower value",0.81 (inactive)
same,normalized growth,"locus YDR502C, strain sam2, stronger effect = lower value",0.866 (active)
same,normalized growth,"locus YEL003W, strain gim4, stronger effect = lower value",0.527 (active)
same,normalized growth,"locus YEL037C, strain rad23, stronger effect = lower value",0.686 (active)
same,normalized growth,"locus YEL061C, strain CIN8 (second series), stronger effect = lower value",0.915 (inactive)
same,normalized growth,"locus YEL061C, strain CIN8, stronger effect = lower value",0.817 (active)
same,normalized growth,"locus YER015W, strain faa2, stronger effect = lower value",0.305 (active)
same,normalized growth,"locus YER016W, strain bim1, stronger effect = lower value",0.823 (active)
same,normalized growth,"locus YER110C, stronger effect = lower value",1.04 (inactive)
same,normalized growth,"locus YER111C, strain swi4, stronger effect = lower value",0.692 (active)
same,normalized growth,"locus YER155C, strain BEM2 (second series), stronger effect = lower value",0.836 (active)
same,normalized growth,"locus YER155C, strain BEM2, stronger effect = lower value",1 (inactive)
same,normalized growth,"locus YER167W, strain BCK2, stronger effect = lower value",0.896 (active)
same,normalized growth,"locus YFR010W, strain ubp6, stronger effect = lower value",0.571 (active)
same,normalized growth,"locus YGL078C, strain dbp3, stronger effect = lower value",1.02 (inactive)
same,normalized growth,"locus YGL086W, strain mad1, stronger effect = lower value",0.893 (active)
same,normalized growth,"locus YGL167C, strain pmr1, stronger effect = lower value",0.551 (active)
same,normalized growth,"locus YGL173C, strain kem1, stronger effect = lower value",0.181 (active)
same,normalized growth,"locus YGL227W, strain vid30, stronger effect = lower value",0.989 (inactive)
same,normalized growth,"locus YGL240W, strain doc1, stronger effect = lower value",0.693 (active)
same,normalized growth,"locus YGL248W, strain PDE1, stronger effect = lower value",0.681 (active)
same,normalized growth,"locus YGL253W, strain hxk2, stronger effect = lower value",0.555 (active)
same,normalized growth,"locus YGR078C, strain PAC10, stronger effect = lower value",0.787 (active)
same,normalized growth,"locus YGR135W, strain pre9, stronger effect = lower value",0.828 (active)
same,normalized growth,"locus YGR229C, strain SMI1, stronger effect = lower value",0.0949 (active)
same,normalized growth,"locus YGR252W, strain gcn5, stronger effect = lower value",0.896 (inactive)
same,normalized growth,"locus YHR013C, strain ard1, stronger effect = lower value",0.322 (active)
same,normalized growth,"locus YHR027C, strain rpn1, stronger effect = lower value",0.186 (active)
same,normalized growth,"locus YHR030C, strain SLT2, stronger effect = lower value",0.856 (active) and 1.02 (inactive)
same,normalized growth,"locus YHR079C, strain IRE1 (second series), stronger effect = lower value",1.01 (inactive)
same,normalized growth,"locus YHR079C, strain IRE1, stronger effect = lower value",1.04 (inactive)
same,normalized growth,"locus YHR094C, strain hxt1, stronger effect = lower value",1.04 (inactive)
same,normalized growth,"locus YHR129C, strain ARP1, stronger effect = lower value",0.845 (active)
same,normalized growth,"locus YHR142W, strain chs7, stronger effect = lower value",0.493 (active)
same,normalized growth,"locus YHR200W, strain rpn10, stronger effect = lower value",0.969 (inactive)
same,normalized growth,"locus YIL066C, strain RNR3, stronger effect = lower value",0.509 (active)
same,normalized growth,"locus YIL073C, strain SPO22, stronger effect = lower value",0.196 (active)
same,normalized growth,"locus YIL125W, strain kgd1, stronger effect = lower value",1.04 (inactive)
same,normalized growth,"locus YIR030C, strain dcg1, stronger effect = lower value",1.03 (inactive)
same,normalized growth,"locus YJL092W, strain hpr5, stronger effect = lower value",0.856 (active)
same,normalized growth,"locus YJL095W, strain BCK1 (second series), stronger effect = lower value",0.269 (active)
same,normalized growth,"locus YJL095W, strain BCK1, stronger effect = lower value",0.59 (active) and 1.02 (inactive)
same,normalized growth,"locus YJL115W, strain asf1, stronger effect = lower value",0.91 (inactive)
same,normalized growth,"locus YJL129C, strain trk1, stronger effect = lower value",0.812 (active)
same,normalized growth,"locus YJL134W, strain LCB3, stronger effect = lower value",0.965 (inactive)
same,normalized growth,"locus YJL154C, strain vps35, stronger effect = lower value",0.842 (active)
same,normalized growth,"locus YJL164C, strain tpk1, stronger effect = lower value",0.419 (active)
same,normalized growth,"locus YJL166W, strain qcr8, stronger effect = lower value",0.371 (active)
same,normalized growth,"locus YJL168C, strain set2, stronger effect = lower value",1.01 (inactive)
same,normalized growth,"locus YJL187C, strain SWE1 (second series), stronger effect = lower value",0.512 (active)
same,normalized growth,"locus YJL187C, strain SWE1, stronger effect = lower value",0.457 (active)
same,normalized growth,"locus YJR043C, strain POL32, stronger effect = lower value",0.599 (active)
same,normalized growth,"locus YJR066W, strain TOR1, stronger effect = lower value",0.96 (inactive)
